# Test results published in the supplement of paper PMC10849652.
# About 8,800 targets were measured; listed, in parts, are those with a hit and a random draw of the rest. About 0.5% of all pairs of compound and target were hits. Values without a mark were called inactive.
# How the values were obtained:
# Assay in all cases: log2 fold change, soluble protein after heating vs DMSO (PISA); higher = thermal stabilisation; K562 lysate, 10 uM; active = over 0.2 and 3.5 SD of the protein, either way, in both replicates (recomputed)
# [1] = compound: CS(=O)(=O)CCNCc1ccc(-c2ccc3ncnc(Nc4ccc(OCc5cccc(F)c5)c(Cl)c4)c3c2)o1 [lapatinib]
# Procedure, shortened: (§1)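 Soluble protein was defined as the supernatant remaining after 21,000xg for 90 min, following pooling of heated aliquots and adjustment to 0.5% NP-40 at 4°C. Before that, crude K562 extract at 1 mg/mL protein in PBS pH 7.4 with 1 mM MgCl2 was treated with 10 μM compound for 30 min and heated for 3 min across 48°C-58°C. Quantification used TMTpro 16plex LC-MS/MS with channel sums equalised, and values are log-two fold changes in thermal stability relative to solvent controls from duplicates.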
# [2] = compound: CS(=O)(=O)N1CCN(Cc2cc3nc(-c4cccc5[nH]ncc45)nc(N4CCOCC4)c3s2)CC1 [pictilisib]
# Procedure, shortened: as §1
# [3] = compound: C[C@@H](Oc1cc(-c2cnn(C3CCNCC3)c2)cnc1N)c1c(Cl)ccc(F)c1Cl [crizotinib]
# Procedure, shortened: as §1
# [4] = compound: C[C@H](C1=CC=C(C=C1)C(=O)NC2=C3C=CNC3=NC=C2)N
# Procedure, shortened: as §1
# [5] = compound: C[C@H](Nc1ncnc2nc[nH]c12)c1cc2cccc(Cl)c2c(=O)n1-c1ccccc1 [duvelisib]
# Procedure, shortened: as §1
# [6] = compound: Cc1cc(Nc2cc(CN3CCOCC3)c3nc(C)c(Cc4ccc(Cl)cc4F)n3n2)n[nH]1 [gandotinib]
# Procedure, shortened: as §1
# [7] = compound: Cc1cc(Nc2cc(N3CCN(C)CC3)nc(Sc3ccc(NC(=O)C4CC4)cc3)n2)n[nH]1 [tozasertib]
# Procedure, shortened: as §1
# [8] = compound: Cc1ccc(-n2nc(C(C)(C)C)cc2NC(=O)Nc2ccc(OCCN3CCOCC3)c3ccccc23)cc1 [doramapimod]
# Procedure, shortened: as §1
# [9] = compound: Cc1ccc(NC(=O)c2ccc(CN3CC[C@H](N(C)C)C3)c(C(F)(F)F)c2)cc1Nc1nccc(-c2cncnc2)n1 [bafetinib]
# Procedure, shortened: as §1
# [10] = compound: Cc1cccc(CC(=O)N2CCc3c2ccc(-c2cn(C)c4ncnc(N)c24)c3F)n1
# Procedure, shortened: as §1
# [11] = compound: Cc1cn(-c2cc(NC(=O)c3ccc(C)c(Nc4nccc(-c5cccnc5)n4)c3)cc(C(F)(F)F)c2)cn1 [nilotinib]
# Procedure, shortened: as §1
# [12] = compound: Cc1nc(Nc2n[nH]c3c2CN(C(=O)N[C@H](CN(C)C)c2ccccc2)C3(C)C)c2sccc2n1
# Procedure, shortened: as §1
# [13] = compound: Cc1nc(Nc2ncc(C(=O)Nc3c(C)cccc3Cl)s2)cc(N2CCN(CCO)CC2)n1 [dasatinib]
# Procedure, shortened: as §1
# [14] = compound: Cc1ncc(-c2ccnc(Nc3ccc(S(C)(=O)=O)cc3)n2)n1C(C)C
# Procedure, shortened: as §1
# [15] = compound: Cn1cc(-c2ccc3c(c2)CCN3C(=O)Cc2cccc(C(F)(F)F)c2)c2c(N)ncnc21
# Procedure, shortened: as §1
# [16] = compound: Cn1cc(CNCC2CCN(c3ncc(C(=O)NO)cn3)CC2)c2ccccc21 [quisinostat]
# Procedure, shortened: as §1
# [17] = compound: Cn1cncc1[C@@](N)(c1ccc(Cl)cc1)c1ccc2c(c1)c(-c1cccc(Cl)c1)cc(=O)n2C [tipifarnib]
# Procedure, shortened: as §1
# [18] = compound: NC(=O)Nc1cc(-c2cccc(F)c2)sc1C(=O)N[C@H]1CCCNC1
# Procedure, shortened: as §1
# [19] = compound: NC(=O)c1cnc(N[C@@H]2CCCC[C@@H]2N)nc1Nc1cccc(-n2nccn2)c1
# Procedure, shortened: as §1
# [20] = compound: NC1(c2ccc(-c3nc4ccn5c(=O)[nH]nc5c4cc3-c3ccccc3)cc2)CCC1
# Procedure, shortened: as §1
# UniProt Q7L523, sequence (Q7L523 whole entry, looked up): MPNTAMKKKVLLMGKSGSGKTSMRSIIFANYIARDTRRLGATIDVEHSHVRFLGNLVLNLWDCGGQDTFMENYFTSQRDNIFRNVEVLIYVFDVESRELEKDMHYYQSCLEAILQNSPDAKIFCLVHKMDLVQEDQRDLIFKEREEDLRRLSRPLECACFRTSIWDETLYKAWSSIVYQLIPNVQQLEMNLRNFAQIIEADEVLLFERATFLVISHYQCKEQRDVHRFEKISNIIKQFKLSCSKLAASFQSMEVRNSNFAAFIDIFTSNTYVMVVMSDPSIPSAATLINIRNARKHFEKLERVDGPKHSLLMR
# UniProt Q9GZR2, sequence (Q9GZR2 whole entry, looked up): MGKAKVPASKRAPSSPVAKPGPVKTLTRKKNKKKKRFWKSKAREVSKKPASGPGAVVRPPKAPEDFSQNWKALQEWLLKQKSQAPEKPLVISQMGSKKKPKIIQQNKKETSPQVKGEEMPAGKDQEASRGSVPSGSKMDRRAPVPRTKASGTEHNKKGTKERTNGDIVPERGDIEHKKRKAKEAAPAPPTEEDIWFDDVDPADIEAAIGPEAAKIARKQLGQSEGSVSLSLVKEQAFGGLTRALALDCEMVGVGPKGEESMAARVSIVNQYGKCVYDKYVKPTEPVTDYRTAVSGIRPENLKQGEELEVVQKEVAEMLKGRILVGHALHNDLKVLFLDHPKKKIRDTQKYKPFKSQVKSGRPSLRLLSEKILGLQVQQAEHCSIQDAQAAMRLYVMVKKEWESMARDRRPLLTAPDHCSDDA
# UniProt P53805, sequence (P53805 whole entry, looked up): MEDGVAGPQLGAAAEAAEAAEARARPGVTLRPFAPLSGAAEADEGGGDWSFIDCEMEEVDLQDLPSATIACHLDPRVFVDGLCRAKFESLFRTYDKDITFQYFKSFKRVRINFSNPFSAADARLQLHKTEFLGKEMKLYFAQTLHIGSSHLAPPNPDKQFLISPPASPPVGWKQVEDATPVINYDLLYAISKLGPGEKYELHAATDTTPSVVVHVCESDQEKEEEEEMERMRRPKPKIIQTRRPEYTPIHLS
# UniProt Q16576, sequence (Q16576 whole entry, looked up): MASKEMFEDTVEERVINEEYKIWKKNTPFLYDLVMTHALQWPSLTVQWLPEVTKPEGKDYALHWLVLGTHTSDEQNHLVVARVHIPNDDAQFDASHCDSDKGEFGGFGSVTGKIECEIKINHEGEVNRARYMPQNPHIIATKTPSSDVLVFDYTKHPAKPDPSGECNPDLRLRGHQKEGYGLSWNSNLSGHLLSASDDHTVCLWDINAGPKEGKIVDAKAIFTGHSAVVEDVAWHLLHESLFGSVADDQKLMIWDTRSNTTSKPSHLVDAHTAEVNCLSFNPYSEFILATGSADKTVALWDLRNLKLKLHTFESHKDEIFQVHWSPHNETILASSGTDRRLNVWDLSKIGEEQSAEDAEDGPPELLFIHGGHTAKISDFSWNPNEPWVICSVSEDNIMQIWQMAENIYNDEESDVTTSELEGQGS
# UniProt P35249, sequence (P35249 whole entry, looked up): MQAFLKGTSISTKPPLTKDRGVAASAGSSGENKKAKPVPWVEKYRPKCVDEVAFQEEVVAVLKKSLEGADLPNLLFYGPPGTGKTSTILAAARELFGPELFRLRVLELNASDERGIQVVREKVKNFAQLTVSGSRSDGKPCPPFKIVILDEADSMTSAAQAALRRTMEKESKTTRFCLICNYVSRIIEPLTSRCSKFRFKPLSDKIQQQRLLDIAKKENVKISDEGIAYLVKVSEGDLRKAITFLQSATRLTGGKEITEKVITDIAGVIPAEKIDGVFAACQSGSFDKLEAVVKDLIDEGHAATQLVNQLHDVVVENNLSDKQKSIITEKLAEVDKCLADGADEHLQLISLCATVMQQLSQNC
# UniProt Q9BRS2, sequence (Q9BRS2 whole entry, looked up): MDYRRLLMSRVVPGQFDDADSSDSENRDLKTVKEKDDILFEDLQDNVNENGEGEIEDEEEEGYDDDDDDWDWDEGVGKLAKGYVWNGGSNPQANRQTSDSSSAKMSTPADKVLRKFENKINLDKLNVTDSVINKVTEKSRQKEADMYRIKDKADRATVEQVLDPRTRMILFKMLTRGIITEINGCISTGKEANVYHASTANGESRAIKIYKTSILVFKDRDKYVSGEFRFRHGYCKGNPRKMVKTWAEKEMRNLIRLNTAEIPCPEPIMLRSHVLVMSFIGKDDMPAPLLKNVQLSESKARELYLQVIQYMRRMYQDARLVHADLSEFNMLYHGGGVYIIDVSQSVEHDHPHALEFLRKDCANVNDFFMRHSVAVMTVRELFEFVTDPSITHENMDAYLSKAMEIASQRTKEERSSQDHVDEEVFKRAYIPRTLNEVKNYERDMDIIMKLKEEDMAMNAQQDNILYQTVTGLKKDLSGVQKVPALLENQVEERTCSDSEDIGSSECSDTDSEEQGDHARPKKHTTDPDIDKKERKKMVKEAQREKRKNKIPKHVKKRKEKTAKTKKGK
# UniProt P38159, sequence (P38159 whole entry, looked up): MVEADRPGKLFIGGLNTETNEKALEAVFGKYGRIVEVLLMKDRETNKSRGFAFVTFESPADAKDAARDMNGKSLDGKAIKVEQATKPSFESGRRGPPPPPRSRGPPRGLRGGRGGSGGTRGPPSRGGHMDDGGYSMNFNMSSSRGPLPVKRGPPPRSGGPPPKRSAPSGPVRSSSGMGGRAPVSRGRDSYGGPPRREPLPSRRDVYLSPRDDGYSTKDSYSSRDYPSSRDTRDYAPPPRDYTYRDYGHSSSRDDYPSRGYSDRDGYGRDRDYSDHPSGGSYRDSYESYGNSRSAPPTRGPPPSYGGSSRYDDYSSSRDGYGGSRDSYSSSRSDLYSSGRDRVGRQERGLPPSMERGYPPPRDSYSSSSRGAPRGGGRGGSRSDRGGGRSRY
# UniProt Q13530, sequence (Q13530 whole entry, looked up): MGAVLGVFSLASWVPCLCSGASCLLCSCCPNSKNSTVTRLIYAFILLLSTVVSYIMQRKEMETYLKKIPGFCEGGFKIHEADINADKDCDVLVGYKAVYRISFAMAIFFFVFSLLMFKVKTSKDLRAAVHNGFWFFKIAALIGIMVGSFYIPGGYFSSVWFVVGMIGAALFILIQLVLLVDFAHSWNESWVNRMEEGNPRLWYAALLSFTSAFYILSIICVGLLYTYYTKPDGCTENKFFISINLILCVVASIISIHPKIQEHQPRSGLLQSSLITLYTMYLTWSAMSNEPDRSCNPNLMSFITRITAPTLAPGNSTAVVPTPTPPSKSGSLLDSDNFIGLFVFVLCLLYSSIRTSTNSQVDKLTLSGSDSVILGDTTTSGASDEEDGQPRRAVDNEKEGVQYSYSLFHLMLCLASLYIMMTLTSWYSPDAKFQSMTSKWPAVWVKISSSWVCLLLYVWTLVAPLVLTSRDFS
# UniProt Q04864, sequence (Q04864 whole entry, looked up): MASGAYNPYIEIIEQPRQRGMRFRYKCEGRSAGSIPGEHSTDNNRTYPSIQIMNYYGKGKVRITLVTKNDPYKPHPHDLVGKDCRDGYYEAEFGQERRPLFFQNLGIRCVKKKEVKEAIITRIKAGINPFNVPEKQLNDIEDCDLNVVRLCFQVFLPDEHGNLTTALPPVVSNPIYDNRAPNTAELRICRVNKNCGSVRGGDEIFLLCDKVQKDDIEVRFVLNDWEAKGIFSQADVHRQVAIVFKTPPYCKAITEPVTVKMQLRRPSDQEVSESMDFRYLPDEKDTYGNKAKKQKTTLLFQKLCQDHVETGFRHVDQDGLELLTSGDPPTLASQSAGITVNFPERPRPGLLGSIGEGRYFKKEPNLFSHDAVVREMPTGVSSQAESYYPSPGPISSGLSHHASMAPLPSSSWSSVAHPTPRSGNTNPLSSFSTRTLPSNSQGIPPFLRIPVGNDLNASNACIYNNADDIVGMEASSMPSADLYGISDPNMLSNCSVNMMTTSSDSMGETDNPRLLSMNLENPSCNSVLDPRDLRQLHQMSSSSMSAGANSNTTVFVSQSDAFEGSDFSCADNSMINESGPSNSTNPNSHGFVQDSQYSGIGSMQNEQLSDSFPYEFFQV
Target,log2 fold change [1],log2 fold change [2],log2 fold change [3],log2 fold change [4],log2 fold change [5],log2 fold change [6],log2 fold change [7],log2 fold change [8],log2 fold change [9],log2 fold change [10],log2 fold change [11],log2 fold change [12],log2 fold change [13],log2 fold change [14],log2 fold change [15],log2 fold change [16],log2 fold change [17],log2 fold change [18],log2 fold change [19],log2 fold change [20]
RBMX (UniProt P38159),0.002,0.012,0.022,0.011,0.033,-0.003,0.013,0.008,0.068,0.022,0.034,-0.079,-0.029,-0.052,-0.007,0.042,0.005,0.014,0.033,-0.021
REXO4 (UniProt Q9GZR2),0,-0.128,0.017,0.349 (active),-0.003,-0.169,-0.017,-0.056,-0.06,-0.139,-0.001,-0.009,-0.008,0.021,0.008,0.013,0.015,0.03,-0.045,0.034
SERINC3 (UniProt Q13530),-0.052,-0.028,-0.07,-0.38 (active),-0.001,0.16,-0.012,0.03,-0.014,0.075,0.022,0.023,0.026,-0.006,0.009,-0.131,-0.036,0.04,0.008,-0.083
RIOK1 (UniProt Q9BRS2),-0.044,0.197,-0.015,0.92 (active),0.037,-0.138,0.008,0.025,-0.056,-0.134,-0.018,0.06,-0.018,0.072,0.008,-0.007,0.003,-0.012,-0.033,-0.072
RPL31 (UniProt P62899),-0.01,0.009,0.016,-0.006,0.004,0.005,-0.006,-0.041,-0.023,0.029,0.007,-0.034,0.046,-0.036,-0.038,0.043,0.021,-0.004,-0.018,0.005
REL isoform 2 (UniProt Q04864),0.014,0.005,-0.025,0.32 (active),0.001,0.074,0.052,0.023,-0.04,-0.072,0.009,-0.032,-0.015,-0.041,0.056,-0.005,0.014,0.005,-0.009,-0.017
RPS4X (UniProt P62701),-0.006,0.009,-0.024,0.209,0.012,-0.038,-0.018,-0.01,-0.008,-0.04,0.01,-0.023,0.025,-0.002,-0.003,0.016,0.01,-0.001,-0.034,0.008
RELN (UniProt P78509),0.047,0.047,-0.022,-0.104,0.002,0.057,-0.002,-0.044,-0.042,0.08,-0.086,-0.039,-0.005,-0.047,0.002,-0.005,-0.032,0.042,-0.101,0.013
RBBP7 (UniProt Q16576),0.001,0.007,0.026,,0.02,,0.073,-0.036,-0.072,,-0.02,-0.002,0.029,0.007,-0.006,-0.041,0.014,0.04,-0.003,0.039
RRAGA (UniProt Q7L523),0,-0.06,-0.084,0.075,0.063,-0.035,-0.033,-0.058,-0.018,-0.02,-0.144,0.032,-0.025,-0.065,0.024,-0.045,0.109,0.082,0.033,-0.04
RFC4 (UniProt P35249),-0.01,-0.004,-0.027,-0.065,0.01,-0.028,-0.027,0.035,-0.018,0.041,0.001,-0.029,-0.068,-0.002,0.047,-0.016,-0.004,0.03,0.015,-0.011
RCAN1 (UniProt P53805),-0.017,-0.048,-0.127,-0.088,-0.012,0.041,0.017,-0.039,0.123,-0.03,-0.457 (active),0.008,0.023,-0.055,0.038,-0.217,0.131,0.117,0.088,0.036
